SMN2 splice up = SMN2 splice variant enhancement. HEK293 SMN2-luciferase splicing reporter, luminescence, 30-36 h. Potency, µM (top dose mostly 46.1 µM), without a hit: at the highest dose activity change, positive = activation, actives largely listed as activators. hit rate 2.8% among 210,000. AID 1458; also: % of control where 0% means no effect; nearly all actives have a fitted effect of over 55% in size
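HEK293 cells carry an SMN2 minigene-luciferase reporter in which exon 7 inclusion puts luciferase in frame. Cells were seeded at 2000 cells/well, attached for 10-12 hours, then exposed to compounds for 30-36 hours at 37C before ONE-Glo luminescence.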
ELG1 genotoxic = inducers of genotoxicity in HEK293T ELG1-luciferase cells; Potency, µM (doses to about 46 µM), for inactives: at the highest dose activity change, positive = activation, most hits filed as activators; hit rate 1.3% among 330,000; HEK293T ELG1-luciferase reporter, luminescence, 16 h; also: % of control where 0% means no effect; nearly all actives have a fitted effect of over 60% in size
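ELG1-luciferase HEK293T cells, 2,000/well; compound pinned in; 16 hr, 37 °C, 5% CO2; ONE-Glo, 30 min RT; luminescence on CCD imager.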
p53 reactivation = restores transcriptional activity of mutant p53 | hit rate 0.063% among 320,000 | H1299 p53-A138V BP100-luciferase reporter, luminescence, 24 h | Potency, µM (series often up to 92.2 µM), without a hit: at the top dose activity change, positive = activation, usual class: activators; also: % of control where 0% means no effect; nearly all actives have a fitted effect of over 45% in size
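p53-null H1299 cells stably carrying temperature-sensitive p53-A138V and a BP100-luciferase reporter were pinned with compounds (4-point, 1:5 series) and held 24 hrs at 37 deg C. Luminescence was read 10 min after detection reagent.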
FLuc counter = counter-screen for miR-21 project: firefly luciferase inhibitors or activators; purified FLuc, Km substrates, luminescence inhibition; Potency, µM (highest dose often 57.5 µM), for the others: top-dose activity change, negative = inhibition, hits mostly inhibitors; hit rate 6.9% among 360,000;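 also: plate controls were vehicle for no effect and reference inhibitor for full effect; nearly all actives have a fitted effect of over 55% in size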
Target sequence (P08659 whole entry, looked up): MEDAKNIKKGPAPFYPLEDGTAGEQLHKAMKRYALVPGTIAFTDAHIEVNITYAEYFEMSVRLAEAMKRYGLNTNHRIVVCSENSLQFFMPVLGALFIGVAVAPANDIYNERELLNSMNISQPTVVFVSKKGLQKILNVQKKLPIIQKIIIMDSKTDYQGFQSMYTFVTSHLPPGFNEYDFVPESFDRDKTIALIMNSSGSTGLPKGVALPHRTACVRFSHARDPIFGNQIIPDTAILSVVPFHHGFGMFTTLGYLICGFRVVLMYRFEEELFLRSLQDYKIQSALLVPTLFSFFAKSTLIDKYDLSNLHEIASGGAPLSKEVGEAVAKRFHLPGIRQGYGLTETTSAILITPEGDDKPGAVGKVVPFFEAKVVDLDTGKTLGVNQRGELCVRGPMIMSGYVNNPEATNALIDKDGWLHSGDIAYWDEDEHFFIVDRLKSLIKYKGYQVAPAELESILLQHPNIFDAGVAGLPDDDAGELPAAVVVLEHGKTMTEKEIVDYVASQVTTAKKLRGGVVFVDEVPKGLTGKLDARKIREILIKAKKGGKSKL
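Biochemical qHTS of compounds, final roughly 60 µM downward over six points, against 10 nM purified firefly luciferase using Km concentrations of substrates (10 uM D-luciferin, 10 uM ATP) in Tris acetate pH 7.5 buffer; luminescence output.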
Rab9 promoter act = activates the Rab9 promoter | Huh7 Rab9 promoter-luciferase reporter, luminescence, 24 h | Potency, µM (series often up to 9.22 µM), for the others: at the highest dose activation, negative = inhibition, hits mostly activators | AID 485297 | hit rate 2.8% among 320,000; also: % of control where 0% means no effect; nearly all actives have a fitted effect of over 60% in size
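Luciferase signal after 10 min detection reagent at ambient indicates Rab9 promoter upregulation; stably transfected Huh7 cells were treated 24 h with compound in DMSO at 37 °C, 5% CO2.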
NPC1 prom act = activates the NPC1 promoter. Huh7 NPC1 promoter luciferase reporter, 24 h. Potency, µM (series often up to 9.22 µM), for inactives: top-dose activation, actives largely listed as activators. hit rate 2.4% among 320,000. AID 485313; also: % of control where 0% means no effect; nearly all actives have a fitted effect of over 60% in size
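Stable NPC1-promoter luciferase Huh7 line; cpd (DMSO) 24 h, 37 °C, 5% CO2; Amplite luciferase reagent 10 min RT; luminescence readout. qHTS format.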
* = called active by the depositor; ? = inconclusive; / = no result shown. Sampled rows, rich in hits. Any-hit rate of the full collection: about 7.3%. Calls follow the shape of the dose curve; as a rule, active = well fitted curve in the direction sought with a large enough effect; inconclusive = small, poorly fitted or top-dose-only effect, or another doubt; inactive = no such curve, though single readings can be large; an effect the other way counts as inactive or inconclusive. Potency is read from the fitted curve at half-maximal effect.

SMILES	SMN2 splice up	ELG1 genotoxic	p53 reactivation	FLuc counter	Rab9 promoter act	NPC1 prom act
CC(C)(C)C(=O)Nc1nc2ccc(S(C)(=O)=O)cc2s1	7.9µM*	6%	-3%	?	1.8µM*	?
S=C(NCCc1ccccc1)Nc1ccc(Cl)cc1	10µM*	12%	?	17µM*	23%	24%
N#Cc1ccsc1NC(=O)COC(=O)c1cc2ccccc2cc1O	22µM*	?	?	4.3µM*	3.2µM*	18%
CCC(Sc1ncc(S(=O)(=O)c2ccc(Cl)cc2)c(=O)[nH]1)C(=O)Nc1ccc(OC)cc1 (stereo unspecified)	-2%	/	/	?	/	/
Cc1ccnc(Nc2nc(-c3ccc(Cl)cc3)cs2)c1	/	?	10%	2.7µM*	2.8µM*	2.8µM*
Cc1cccc(NC(=O)CSc2nnc(-c3cc(C)n(-c4ccccc4)c3C)o2)c1C	5%	0%	13%	17µM*	-3%	-1%
O=C(Nc1ccc(-c2nc3ccccc3[nH]2)cc1)c1ccc2c(c1)OCO2	9%	11%	-9%	/	?	4%
O=C(Nc1nnc(SCc2ccc(F)cc2)s1)c1ccco1	?	6%	9%	-11%	0%	0%
Cc1ccc(-c2nc3cccnc3s2)cc1NS(=O)(=O)c1cccs1	/	10%	2%	27µM*	15%	10%
O=S(=O)(Cc1ccccc1)N1CCN(Cc2ccc(Br)cc2)CC1	/	16µM*	11%	?	21%	?
COc1ccc(C(=O)NCCNC(=O)c2ccccn2)cc1	/	3%	1%	2%	-1%	-4%
CCCOc1ccc(CNC(=O)CCCn2nc(C)c3sc4ccccc4c3c2=O)cc1	/	/	/	7.6µM*	/	/
COc1ccc(C2CC(=O)Nc3c2c(=O)n(C)c2nc4ccccc4n32)cc1 (stereo unspecified)	12%	/	/	-19%	/	/
CN(C)c1ccc(CNc2nc3ccccc3s2)cc1	/	0.46µM*	?	0.24µM*	0.25µM*	0.1µM*
N#Cc1c(-c2ccccc2Cl)noc1/C=C/Nc1ccc(C(=O)O)cc1	/	11%	8%	24µM*	6%	5%
CCn1nc(C)c2c(-c3ccccc3)cc(=O)n(C(C)C(=O)NCc3ccc(C)cc3)c21 (stereo unspecified)	/	/	/	-12%	/	/
COc1cc(OC)c(NC(=O)Nc2sc3nc4n(c(=O)c3c2C)CCC(C)CC4)cc1Cl (stereo unspecified)	-5%	/	/	5%	/	/
COc1cccc(C(=O)Nc2nnc(SCC(=O)Nc3ccc(NC(C)=O)cc3)s2)c1	/	?	29%	0.48µM*	3.5µM*	2.8µM*
COc1cccc(C(=O)Nc2nc3c(s2)CCCC3)c1	/	/	/	1.9µM*	/	/
COC(=O)c1cc(NC(=O)/C=C/c2ccc3c(c2)OCO3)cc(C(=O)OC)c1	?	4%	-1%	0%	-2%	-2%
Cc1ccc(C(=O)N2CCCCC2CCN2CCCCC2)cc1 (stereo unspecified)	3%	/	/	-1%	/	/
COc1ccc(NCc2cc3cc4c(cc3n(CC(=O)Nc3ccccc3)c2=O)OCO4)cc1	/	/	/	-2%	/	/
CCSc1nnc([C@H](C)NC(=O)OC(C)(C)C)o1	-6%	0%	-2%	13%	-8%	4%
CCN1CCN(Cc2ccc3c(c2)Cc2ccccc2-3)CC1	-15%	-14%	-3%	-5%	2%	0%
Cc1c(CCC(=O)NCCc2ccc(Cl)cc2)c(=O)oc2c(C)c(O)ccc12	-47%	/	/	4%	/	/
Cc1ccc(CNC(=O)c2nc(-c3ccc(Cl)cc3)n3c2CCCCC3)cc1	/	/	/	-12%	/	/
CC1CCCN(C(=O)COC(=O)COc2ccc(Cl)cc2)C1 (stereo unspecified)	/	1%	-9%	/	/	/
O=C(N/N=C/c1cn(-c2ccccc2)nc1-c1cccnc1)c1ccccc1	28%	-3%	9%	?	20%	-6%
